# Results reported in PubChem BioAssay (NCATS).
# Inconclusive results are not listed. Calls of active or inactive are those of the source. Calls follow the shape of the full dose curve.
# Assay: Primary qHTS for inhibitors of SARS-S pseudo-typed particle cell entry (AID 1479145); also: nearly all actives have a fitted effect of over 45% in size
# Conditions: SARS-S pseudotyped particle cell entry, luciferase reporter; series mostly up to 57.1 µM; activity change, negative = inhibition: at the top concentration
# % is scaled to controls: 0 for no effect and ±100 for the full control effect.
Structure (SMILES),outcome,"activity change, negative = inhibition"
Cc1c(C(C)C)c(=O)n(-c2ccccc2)n1C,inactive,
CC(=O)Oc1cccc(O)c1,,-28.5% (inactive)
O=S(=O)(O)c1ccc(O)cc1,,-11.9% (inactive)
O=C(O)CSCC(=O)NC1CCSC1=O (stereo unspecified),,-14.4% (inactive)
CC(C(=O)O)c1ccc(C(=O)c2ccccc2)s1 (stereo unspecified),inactive,
CCCCCCCCCCCCCCCC(=O)OC(C)C,,3.68% (inactive)
CC(CN(C)C)C(C)(O)Cc1ccc(Cl)cc1 (stereo unspecified),,-19.9% (inactive)
OC[C@H]1O[C@H](O[C@]2(CCl)O[C@H](CCl)[C@@H](O)[C@@H]2O)[C@H](O)[C@@H](O)[C@H]1Cl,inactive,
CC[N+](CC)(CCNC(=O)C(=O)NCC[N+](CC)(CC)Cc1ccccc1Cl)Cc1ccccc1Cl,,-23.6% (inactive)
COc1cc(C(=O)NC2CCCNC2)cc(OC)c1OC (stereo unspecified),,-11.6% (inactive)
COc1ccc2cc([C@H](C)C(=O)O)ccc2c1,inactive,
Cc1c[nH]c2ccccc12,,3.59% (inactive)
CC(C)(C)NCC(O)COc1ccccc1OCC1CCCO1 (stereo unspecified),,-25.8% (inactive)
CCOC(=O)c1ccccc1O,inactive,
COc1cc2c3cc1Oc1cc(ccc1O)C[C@@H]1c4c(cc(OC)c(O)c4Oc4ccc(cc4)C[C@@H]3N(C)CC2)CC[N+]1(C)C,inactive,
O=C(O)c1cc(=O)c2c(OCC(O)COc3cccc4oc(C(=O)O)cc(=O)c34)cccc2o1,,-0.807% (inactive)
NCCCCCC(=O)O,,1.01% (inactive)
CO[C@@]1(NC(=O)CSC[C@@H](N)C(=O)O)C(=O)N2C(C(=O)O)=C(CSc3nnnn3C)CS[C@@H]21,inactive,
NC(=O)c1ncn([C@@H]2O[C@H](CO)[C@@H](O)[C@H]2O)c1O,inactive,

Structure (SMILES),outcome,"activity change, negative = inhibition"
Cc1ncc([N+](=O)[O-])n1CC(C)O (stereo unspecified),inactive [at 114 µM],
NC(=O)c1ccccc1O,inactive,
CCC[C@@]1(CCc2ccccc2)CC(O)=C([C@H](CC)c2cccc(NS(=O)(=O)c3ccc(C(F)(F)F)cn3)c2)C(=O)O1,,-52.2% (inactive)
CC(=O)CC(c1ccccc1)c1c(O)c2ccccc2oc1=O (stereo unspecified),inactive,
OC[C@H]1O[C@@H](n2cnc3c2NC=NC[C@H]3O)C[C@@H]1O,inactive,
CCCCCC=CCC=CCCCCCCCC(=O)OCC,,-17.6% (inactive)
CCOC(=O)/C=C(C)/C=C/C=C(C)/C=C/c1c(C)cc(OC)c(C)c1C,,4.14% (inactive)
Cn1c(=O)c2[nH]c(Br)nc2n(C)c1=O,,-26% (inactive)
C#CCN[C@@H]1CCc2ccccc21,inactive,
CCOC(=O)c1ccc(O)cc1,,-18.7% (inactive)
OC[C@@H](O)[C@@H](O[C@@H]1O[C@H](CO)[C@H](O)[C@H](O)[C@H]1O)[C@H](O)[C@@H](O)CO,,-13.4% (inactive)
CC(=O)NCc1c(I)c(NC(C)=O)c(I)c(C(=O)O)c1I,,1.64% (inactive)
C[C@@H](O)[C@H]1C(=O)N2C(C(=O)O)=C(SCCN=CN)C[C@H]12,inactive,
CCC(C(=O)NC(=O)NC(C)=O)c1ccccc1 (stereo unspecified),,-24.7% (inactive)
CC(=O)OC(C)C[N+](C)(C)C (stereo unspecified),,-3.72% (inactive)
Nc1ncnc2c1ncn2[C@@H]1O[C@H](CO)[C@@H](O)[C@H]1O,,-1.34% (inactive)
NS(=O)(=O)c1cc(C2(O)NC(=O)c3ccccc32)ccc1Cl (stereo unspecified),,-36.8% (inactive)
O=C(N[C@H](CO)[C@H](O)c1ccc([N+](=O)[O-])cc1)C(Cl)Cl,inactive,
CC(CC(C#N)(c1ccccc1)C(C)C)N(C)C (stereo unspecified),,-30% (inactive)

# Assay: Primary qHTS for Huh7 cytotoxicity: counterscreen for inhibitors of MERS-S pseudotyped particle cell entry (AID 1479147)
# Conditions: cell viability read-out; series mostly up to 57.1 µM; activity change, negative = cytotoxicity: at the top concentration
Structure (SMILES),outcome,"activity change, negative = cytotoxicity"
Cc1c(C(C)C)c(=O)n(-c2ccccc2)n1C,inactive,
CC(=O)Oc1cccc(O)c1,,-2.18% (inactive)
O=S(=O)(O)c1ccc(O)cc1,inactive,
O=C(O)CSCC(=O)NC1CCSC1=O (stereo unspecified),inactive,
CC(C(=O)O)c1ccc(C(=O)c2ccccc2)s1 (stereo unspecified),,-3.59% (inactive)
CCCCCCCCCCCCCCCC(=O)OC(C)C,inactive,
CC(CN(C)C)C(C)(O)Cc1ccc(Cl)cc1 (stereo unspecified),,0.939% (inactive)
OC[C@H]1O[C@H](O[C@]2(CCl)O[C@H](CCl)[C@@H](O)[C@@H]2O)[C@H](O)[C@@H](O)[C@H]1Cl,,1.19% (inactive)
CC[N+](CC)(CCNC(=O)C(=O)NCC[N+](CC)(CC)Cc1ccccc1Cl)Cc1ccccc1Cl,inactive,
COc1cc(C(=O)NC2CCCNC2)cc(OC)c1OC (stereo unspecified),inactive,
COc1ccc2cc([C@H](C)C(=O)O)ccc2c1,inactive,
Cc1c[nH]c2ccccc12,inactive,
CC(C)(C)NCC(O)COc1ccccc1OCC1CCCO1 (stereo unspecified),,-3.5% (inactive)
CCOC(=O)c1ccccc1O,inactive,
COc1cc2c3cc1Oc1cc(ccc1O)C[C@@H]1c4c(cc(OC)c(O)c4Oc4ccc(cc4)C[C@@H]3N(C)CC2)CC[N+]1(C)C,,-16.7% (inactive)
O=C(O)c1cc(=O)c2c(OCC(O)COc3cccc4oc(C(=O)O)cc(=O)c34)cccc2o1,inactive,
NCCCCCC(=O)O,inactive,
CO[C@@]1(NC(=O)CSC[C@@H](N)C(=O)O)C(=O)N2C(C(=O)O)=C(CSc3nnnn3C)CS[C@@H]21,,3.15% (inactive)
NC(=O)c1ncn([C@@H]2O[C@H](CO)[C@@H](O)[C@H]2O)c1O,inactive,

Structure (SMILES),outcome,"activity change, negative = cytotoxicity"
Cc1ncc([N+](=O)[O-])n1CC(C)O (stereo unspecified),inactive [at 114 µM],
NC(=O)c1ccccc1O,inactive,
CCC[C@@]1(CCc2ccccc2)CC(O)=C([C@H](CC)c2cccc(NS(=O)(=O)c3ccc(C(F)(F)F)cn3)c2)C(=O)O1,inactive,
CC(=O)CC(c1ccccc1)c1c(O)c2ccccc2oc1=O (stereo unspecified),inactive,
OC[C@H]1O[C@@H](n2cnc3c2NC=NC[C@H]3O)C[C@@H]1O,inactive,
CCCCCC=CCC=CCCCCCCCC(=O)OCC,,-2% (inactive)
CCOC(=O)/C=C(C)/C=C/C=C(C)/C=C/c1c(C)cc(OC)c(C)c1C,inactive,
Cn1c(=O)c2[nH]c(Br)nc2n(C)c1=O,inactive,
C#CCN[C@@H]1CCc2ccccc21,,3.01% (inactive)
CCOC(=O)c1ccc(O)cc1,inactive,
OC[C@@H](O)[C@@H](O[C@@H]1O[C@H](CO)[C@H](O)[C@H](O)[C@H]1O)[C@H](O)[C@@H](O)CO,inactive,
CC(=O)NCc1c(I)c(NC(C)=O)c(I)c(C(=O)O)c1I,inactive,
C[C@@H](O)[C@H]1C(=O)N2C(C(=O)O)=C(SCCN=CN)C[C@H]12,,-11.5% (inactive)
CCC(C(=O)NC(=O)NC(C)=O)c1ccccc1 (stereo unspecified),inactive,
CC(=O)OC(C)C[N+](C)(C)C (stereo unspecified),,0.695% (inactive)
Nc1ncnc2c1ncn2[C@@H]1O[C@H](CO)[C@@H](O)[C@H]1O,inactive,
NS(=O)(=O)c1cc(C2(O)NC(=O)c3ccccc32)ccc1Cl (stereo unspecified),inactive,
O=C(N[C@H](CO)[C@H](O)c1ccc([N+](=O)[O-])cc1)C(Cl)Cl,inactive,
CC(CC(C#N)(c1ccccc1)C(C)C)N(C)C (stereo unspecified),inactive,
